# Reference: PubChem BioAssay AID1159580 (chemical genetic matrix, 2015)
# Hit rate of the full screen: of about 5,500 compounds, about 2,000 (36%) were called active. About 18% were inconclusive and are not listed. The list shows a part of the results. Values without a mark were called inactive. Cut-off read from the data, not from the text of the source: active = normalized growth mostly below about 0.91 (no sharp cut-off); inconclusive = no clear call, values can overlap the other calls; inactive = mostly above about 0.92.
# Test: chemical genetic growth profiling, strain panel (AID 1159580);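 note: tested at 20 µM; growth read once vehicle control cultures reached saturation at 30 °C; 1 = growth at the plate median or of vehicle wells; lower values mean less growth of the strain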
# Settings: growth OD
# [1] = S. cerevisiae deletion strains, locus YAR019C, strain CDC15, stronger effect = lower value
# [2] = S. cerevisiae deletion strains, locus YBL105C, strain PKC1, stronger effect = lower value
# [3] = S. cerevisiae deletion strains, locus YBR135W, strain CKS1, stronger effect = lower value
# [4] = S. cerevisiae deletion strains, locus YBR136W, strain MEC1, stronger effect = lower value
# [5] = S. cerevisiae deletion strains, locus YBR160W, strain CDC28, stronger effect = lower value
# [6] = S. cerevisiae deletion strains, locus YDL017W, strain CDC7, stronger effect = lower value
# [7] = S. cerevisiae deletion strains, locus YDL028C, strain MPS1, stronger effect = lower value
# [8] = S. cerevisiae deletion strains, locus YDL101C, strain DUN1, stronger effect = lower value
# [9] = S. cerevisiae deletion strains, locus YDL108W, strain KIN28, stronger effect = lower value
# [10] = S. cerevisiae deletion strains, locus YDL132W, strain cdc53, stronger effect = lower value
# [11] = S. cerevisiae deletion strains, locus YDL214C, strain PRR2, stronger effect = lower value
# [12] = S. cerevisiae deletion strains, locus YDR052C, strain DBF4, stronger effect = lower value
# [13] = S. cerevisiae deletion strains, locus YDR054C, strain cdc34, stronger effect = lower value
# [14] = S. cerevisiae deletion strains, locus YDR226W, strain ADK1, stronger effect = lower value
# [15] = S. cerevisiae deletion strains, locus YDR477W, strain SNF1, stronger effect = lower value
# [16] = S. cerevisiae deletion strains, locus YER123W, strain YCK3, stronger effect = lower value
# [17] = S. cerevisiae deletion strains, locus YER133W, strain GLC7, stronger effect = lower value
# [18] = S. cerevisiae deletion strains, locus YFL009W, strain cdc4, stronger effect = lower value
# [19] = S. cerevisiae deletion strains, locus YFL029C, strain CAK1, stronger effect = lower value
# [20] = S. cerevisiae deletion strains, locus YFR003C, strain YPI1, stronger effect = lower value
# [21] = S. cerevisiae deletion strains, locus YFR019W, strain FAB1, stronger effect = lower value
# [22] = S. cerevisiae deletion strains, locus YFR028C, strain CDC14, stronger effect = lower value
# [23] = S. cerevisiae deletion strains, locus YGR040W, strain KSS1, stronger effect = lower value
# [24] = S. cerevisiae deletion strains, locus YGR052W, strain FMP48, stronger effect = lower value
# [25] = S. cerevisiae deletion strains, locus YGR092W, strain DBF2, stronger effect = lower value
# [26] = S. cerevisiae deletion strains, locus YHR030C, strain SLT2, stronger effect = lower value
# [27] = S. cerevisiae deletion strains, locus YHR079C, strain IRE1, stronger effect = lower value
# [28] = S. cerevisiae deletion strains, locus YHR082C, strain KSP1, stronger effect = lower value
# [29] = S. cerevisiae deletion strains, locus YHR205W, strain SCH9, stronger effect = lower value
# [30] = S. cerevisiae deletion strains, locus YIL147C, strain SLN1, stronger effect = lower value
# [31] = S. cerevisiae deletion strains, locus YJL095W, strain BCK1, stronger effect = lower value
# [32] = S. cerevisiae deletion strains, locus YJL128C, strain PBS2, stronger effect = lower value
# [33] = S. cerevisiae deletion strains, locus YJL157C, strain FAR1, stronger effect = lower value
# [34] = S. cerevisiae deletion strains, locus YJR016C, strain ILV3, stronger effect = lower value
# [35] = S. cerevisiae deletion strains, locus YJR066W, strain TOR1 (second series), stronger effect = lower value
# [36] = S. cerevisiae deletion strains, locus YJR066W, strain TOR1, stronger effect = lower value
# [37] = S. cerevisiae deletion strains, locus YKL048C, strain ELM1, stronger effect = lower value
# [38] = S. cerevisiae deletion strains, locus YKL067W, strain YNK1, stronger effect = lower value
# [39] = S. cerevisiae deletion strains, locus YKL101W, strain HSL1, stronger effect = lower value
# [40] = S. cerevisiae deletion strains, locus YKL193C, strain SDS22, stronger effect = lower value
# [41] = S. cerevisiae deletion strains, locus YKL203C, strain TOR2, stronger effect = lower value
# [42] = S. cerevisiae deletion strains, locus YLR113W, strain HOG1, stronger effect = lower value
# [43] = S. cerevisiae deletion strains, locus YLR133W, strain CKI1, stronger effect = lower value
# [44] = S. cerevisiae deletion strains, locus YLR403W, strain SFP1, stronger effect = lower value
# [45] = S. cerevisiae deletion strains, locus YML070W, strain DAK1, stronger effect = lower value
# [46] = S. cerevisiae deletion strains, locus YMR001C, strain CDC5, stronger effect = lower value
# [47] = S. cerevisiae deletion strains, locus YMR205C, strain PFK2 (second series), stronger effect = lower value
# [48] = S. cerevisiae deletion strains, locus YMR277W, strain FCP1, stronger effect = lower value
# [49] = S. cerevisiae deletion strains, locus YNL006W, strain LST8, stronger effect = lower value
# [50] = S. cerevisiae deletion strains, locus YNL020C, strain ARK1, stronger effect = lower value
# [51] = S. cerevisiae deletion strains, locus YNL161W, strain CBK1, stronger effect = lower value
# [52] = S. cerevisiae deletion strains, locus YNL183C, strain NPR1, stronger effect = lower value
# [53] = S. cerevisiae deletion strains, locus YNL207W, strain RIO2, stronger effect = lower value
# [54] = S. cerevisiae deletion strains, locus YNL222W, strain SSU72, stronger effect = lower value
# [55] = S. cerevisiae deletion strains, locus YNL307C, strain MCK1 (second series), stronger effect = lower value
# [56] = S. cerevisiae deletion strains, locus YOL078W, strain AVO1, stronger effect = lower value
# [57] = S. cerevisiae deletion strains, locus YOL136C, strain PFK27, stronger effect = lower value
# [58] = S. cerevisiae deletion strains, locus YOR061W, strain CKA2, stronger effect = lower value
# [59] = S. cerevisiae deletion strains, locus YOR119C, strain RIO1, stronger effect = lower value
# [60] = S. cerevisiae deletion strains, locus YOR231W, strain MKK1, stronger effect = lower value
# [61] = S. cerevisiae deletion strains, locus YOR329C, strain SCD5, stronger effect = lower value
# [62] = S. cerevisiae deletion strains, locus YPL031C, strain PHO85, stronger effect = lower value
# [63] = S. cerevisiae deletion strains, locus YPL153C, strain RAD53, stronger effect = lower value
# [64] = S. cerevisiae deletion strains, locus YPL204W, strain HRR25, stronger effect = lower value
# [65] = S. cerevisiae deletion strains, locus YPL209C, strain IPL1, stronger effect = lower value
# [66] = S. cerevisiae deletion strains, locus YPL256C, strain CLN2, stronger effect = lower value
# [67] = S. cerevisiae deletion strains, locus YPR025C, strain CCL1, stronger effect = lower value
# [68] = S. cerevisiae deletion strains, locus YPR106W, strain ISR1, stronger effect = lower value
# [69] = S. cerevisiae deletion strains, locus YPR111W, strain DBF20, stronger effect = lower value
# [70] = S. cerevisiae deletion strains, strain NNK1, stronger effect = lower value
# [71] = S. cerevisiae deletion strains, strain TSCII, stronger effect = lower value
structure (smiles),measurement,setting,value
O=[N+]([O-])c1ccc2oc(C(O)c3ccc(-c4ccccc4)cc3)cc2c1 (stereo not drawn),normalized growth,[1],0.989
same,normalized growth,[2],0.976
same,normalized growth,[3],0.978
same,normalized growth,[4],0.975
same,normalized growth,[5],0.985
same,normalized growth,[6],0.979
same,normalized growth,[7],0.987
same,normalized growth,[8],0.975
same,normalized growth,[9],0.969
same,normalized growth,[10],0.996
same,normalized growth,[11],0.84
same,normalized growth,[12],0.982
same,normalized growth,[13],0.995
same,normalized growth,[14],0.999
same,normalized growth,[15],0.849
same,normalized growth,[16],0.805
same,normalized growth,[17],0.863
same,normalized growth,[18],1
same,normalized growth,[19],0.976
same,normalized growth,[20],0.984
same,normalized growth,[21],0.904
same,normalized growth,[22],0.997
same,normalized growth,[23],0.859
same,normalized growth,[24],0.926
same,normalized growth,[25],0.802
same,normalized growth,[26],0.786 (active)
same,normalized growth,[27],0.896
same,normalized growth,[28],0.86
same,normalized growth,[29],0.967
same,normalized growth,[30],0.968
same,normalized growth,[31],0.905
same,normalized growth,[32],1.05
same,normalized growth,[33],0.822
same,normalized growth,[34],0.977
same,normalized growth,[35],0.751
same,normalized growth,[36],0.829
same,normalized growth,[37],0.979
same,normalized growth,[38],0.872
same,normalized growth,[39],0.982
same,normalized growth,[40],0.98
same,normalized growth,[41],0.924
same,normalized growth,[42],0.882
same,normalized growth,[43],0.877
same,normalized growth,[44],0.902
same,normalized growth,[45],0.835
same,normalized growth,[46],0.982
same,normalized growth,[47],0.882
same,normalized growth,[48],0.994
same,normalized growth,[49],0.987
same,normalized growth,[50],0.854
same,normalized growth,[51],0.984
same,normalized growth,[52],0.919
same,normalized growth,[53],0.979
same,normalized growth,[54],0.976
same,normalized growth,[55],0.936
same,normalized growth,[56],0.993
same,normalized growth,[57],0.849
same,normalized growth,[58],0.75
same,normalized growth,[59],0.904
same,normalized growth,[60],0.892
same,normalized growth,[61],0.985
same,normalized growth,[62],0.848
same,normalized growth,[63],0.821
same,normalized growth,[64],0.88
same,normalized growth,[65],0.977
same,normalized growth,[66],0.96
same,normalized growth,[67],0.985
same,normalized growth,[68],1
same,normalized growth,[69],1.03
same,normalized growth,[70],0.997
same,normalized growth,[71],0.987
O=[N+]([O-])c1ccc2oc(C(O)c3cccc(Cl)c3)cc2c1 (stereo not drawn),normalized growth,[1],0.947
same,normalized growth,[2],0.948
same,normalized growth,[3],0.943
same,normalized growth,[4],0.957
same,normalized growth,[5],0.947
same,normalized growth,[6],0.949
same,normalized growth,[7],0.954
same,normalized growth,[8],0.937
same,normalized growth,[9],0.949
same,normalized growth,[10],0.936
same,normalized growth,[11],0.942
same,normalized growth,[12],0.953
same,normalized growth,[13],0.951
same,normalized growth,[14],0.952
same,normalized growth,[15],0.957
same,normalized growth,[16],0.94
same,normalized growth,[17],0.96
same,normalized growth,[18],0.945
same,normalized growth,[19],0.946
same,normalized growth,[20],0.948
same,normalized growth,[21],0.931
same,normalized growth,[22],0.949
same,normalized growth,[23],0.964
same,normalized growth,[24],1.05
same,normalized growth,[25],0.907
same,normalized growth,[26],1.08
same,normalized growth,[27],1.02
same,normalized growth,[28],1.06
same,normalized growth,[29],0.931
same,normalized growth,[30],0.96
same,normalized growth,[31],1.04
same,normalized growth,[32],0.91
same,normalized growth,[33],0.932
same,normalized growth,[34],0.954
same,normalized growth,[35],0.93
same,normalized growth,[36],1.09
same,normalized growth,[37],0.93
same,normalized growth,[38],0.942
same,normalized growth,[39],0.934
same,normalized growth,[40],0.946
same,normalized growth,[41],1.03
same,normalized growth,[42],0.893
same,normalized growth,[43],0.935
same,normalized growth,[44],0.939
same,normalized growth,[45],0.94
same,normalized growth,[46],0.945
same,normalized growth,[47],0.944
same,normalized growth,[48],0.952
same,normalized growth,[49],0.954
same,normalized growth,[50],0.929
same,normalized growth,[51],0.956
same,normalized growth,[52],1.04
same,normalized growth,[53],0.944
same,normalized growth,[54],0.947
same,normalized growth,[55],0.925
same,normalized growth,[56],0.946
same,normalized growth,[57],0.95
same,normalized growth,[58],0.922
same,normalized growth,[59],0.992
same,normalized growth,[60],1.01
same,normalized growth,[61],0.948
same,normalized growth,[62],0.953
same,normalized growth,[63],0.955
same,normalized growth,[64],0.954
same,normalized growth,[65],0.946
same,normalized growth,[66],0.996
same,normalized growth,[67],0.953
same,normalized growth,[68],0.961
same,normalized growth,[69],0.948
same,normalized growth,[70],0.934
same,normalized growth,[71],0.944
O=C(c1ccc(-c2ccccc2)cc1)c1cc2cc([N+](=O)[O-])ccc2o1,normalized growth,"S. cerevisiae deletion strains, locus YAL013W, strain DEP1, stronger effect = lower value",1
same,normalized growth,"S. cerevisiae deletion strains, locus YBR229C, strain ROT2, stronger effect = lower value",0.993
same,normalized growth,[8],1.02
same,normalized growth,"S. cerevisiae deletion strains, locus YDR150W, strain NUM1, stronger effect = lower value",0.99
same,normalized growth,"S. cerevisiae deletion strains, locus YEL061C, strain CIN8, stronger effect = lower value",1.01
same,normalized growth,"S. cerevisiae deletion strains, locus YGR078C, strain PAC10, stronger effect = lower value",1.01
same,normalized growth,[26],1.01
same,normalized growth,"S. cerevisiae deletion strains, locus YHR087W, strain rtc3, stronger effect = lower value",1.01
same,normalized growth,"S. cerevisiae deletion strains, locus YJR043C, strain POL32, stronger effect = lower value",0.997
same,normalized growth,"S. cerevisiae deletion strains, locus YJR075W, strain HOC1, stronger effect = lower value",1.03
same,normalized growth,"S. cerevisiae deletion strains, locus YKL190W, strain CNB1, stronger effect = lower value",0.993
same,normalized growth,"S. cerevisiae deletion strains, locus YLR039C, strain RIC1, stronger effect = lower value",0.986
same,normalized growth,"S. cerevisiae deletion strains, locus YLR058C, strain SHM2 (second series), stronger effect = lower value",0.993
same,normalized growth,"S. cerevisiae deletion strains, locus YLR085C, strain ARP6, stronger effect = lower value",1
same,normalized growth,"S. cerevisiae deletion strains, locus YLR262C, strain YPT6, stronger effect = lower value",0.981
same,normalized growth,"S. cerevisiae deletion strains, locus YML094W, strain GIM5, stronger effect = lower value",1.07
same,normalized growth,"S. cerevisiae deletion strains, locus YMR219W, strain ESC1, stronger effect = lower value",1
same,normalized growth,"S. cerevisiae deletion strains, locus YMR263W, strain SAP30, stronger effect = lower value",1.04
same,normalized growth,"S. cerevisiae deletion strains, locus YNL153C, strain GIM3, stronger effect = lower value",1.01
same,normalized growth,"S. cerevisiae deletion strains, locus YNL298W, strain CLA4 (second series), stronger effect = lower value",0.996
same,normalized growth,"S. cerevisiae deletion strains, locus YNL322C, strain KRE1, stronger effect = lower value",1.01
same,normalized growth,"S. cerevisiae deletion strains, locus YNR030W, strain Alg12, stronger effect = lower value",1
same,normalized growth,"S. cerevisiae deletion strains, locus YPL055C, strain LGE1, stronger effect = lower value",1.01
same,normalized growth,"S. cerevisiae deletion strains, locus YPL241C, strain CIN2, stronger effect = lower value",1.07
same,normalized growth,"S. cerevisiae deletion strains, locus YPR135W, strain CTF4, stronger effect = lower value",1.12
same,normalized growth,"S. cerevisiae strains, strain wild type, stronger effect = lower value",0.987
